# Compound activity from PubChem.
# Abeta rescue: restores growth of yeast expressing A-beta42 peptide | yeast expressing A-beta42, growth rescue, OD600, 48 h; response scale: 0% DMSO, 100% iron-clioquinol control | AID 1347071 | 0.063% of 410,000 active | Potency, µM (series often up to 46.1 µM), most hits filed as activators; note: nearly all actives have a fitted effect of over 55% in size
#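 Yeast A-beta toxicity model in growth medium with pinned compounds, 48 h at 30 C; growth read as absorbance at 600 nm. Normalized to FeCl3/clioquinol equimolar mix (positive) and DMSO (negative).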
# FUS yeast rescue: suppressors of FUS proteinopathy in yeast | S. cerevisiae FUS-expressing, growth rescue, OD600, 24 h | Potency, µM (titrated, usually from 76.6 µM), hits mostly activators | 0.24% of 390,000 active | AID 1347120;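 note: plate controls were DMSO vehicle for no effect and reference control for full effect; nearly all actives have a fitted effect of over 55% in size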
#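 Restored growth of FUS-toxic S. cerevisiae, read as 600 nm absorbance after 24 h at 30C in galactose medium (starting OD 0.005). Controls CP55940 and DMSO.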
# TDP43 rescue: inhibitors of TDP-43 toxicity in yeast; TDP-43 expressing yeast growth rescue, BacTiter-Glo, 24 h; Potency, µM (doses to about 46.1 µM), for inactives: at the highest dose growth rescue (activation), actives largely listed as activators; 1.8% of 410,000 active; note: % of control where 0% means no effect; nearly all actives have a fitted effect of over 50% in size
#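 Cell-based yeast growth screen: TDP-43 expression induced in galactose, inoculum OD600=0.02 after raffinose pregrowth to mid-log. Read-out BacTiter-Glo luminescence at 24 hr, 30 deg C; inhibition of toxicity seen as signal increase.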
# Mito fusion yeast: blocks mitochondrial division or promotes mitochondrial fusion; AID 485298; 0.23% of 320,000 active; Potency, µM (highest dose often 46.1 µM), for the others: at the top dose growth rescue (activation), hits mostly activators; S. cerevisiae fusion-defective mutant growth rescue, CellTiterGlo 48 h; note: % of control where 0% means no effect; nearly all actives have a fitted effect of over 45% in size
#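 Compounds are tested for their ability to restore growth of mitochondrial fusion-defective yeast strains at non-permissive 37C in YPEG medium over 48 hours. Viability is quantified by luciferase luminescence.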
# aSyn rescue: alpha-synuclein toxicity inhibition in yeast | Yeast expressing alpha-synuclein, growth rescue, BacTiter-Glo, 24 h | 0.14% of 370,000 active | Potency, µM (top dose mostly 46.1 µM), inactives show top-dose growth rescue (activation), actives largely listed as activators; note: % of control where 0% means no effect; nearly all actives have a fitted effect of over 65% in size
#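 Galactose-induced alpha-syn yeast (OD600=0.02, raffinose-pregrown) + pinned cpd, 24 hr, 30 deg C; growth by BacTiter-Glo luminescence. Growth restoration scores as activation.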
# * hit, by the source's call; i = inactive; ? = inconclusive; . = no result shown; [ ] = remark or other dose. Only some compounds are listed: those with a hit (about 2.2% of all), similar ones and a draw of the others. Calls come from the whole dose curve; as a rule, active = well fitted curve in the direction sought with a large enough effect; inconclusive = small, poorly fitted or top-dose-only effect, or another doubt; inactive = no such curve, though single readings can be large; an effect the other way counts as inactive or inconclusive. Potency is the fitted concentration of half-maximal effect.
SMILES,Abeta rescue,FUS yeast rescue,TDP43 rescue,Mito fusion yeast,aSyn rescue
COc1ccc(CN(CCN2CCOCC2)C(=O)c2cccc(F)c2)cc1OC,.,i,.,.,.
COc1ccc2nc3sc(C(=O)N4CCN(c5ccccc5)CC4)cc3cc2c1,i,i,11.0%,.,.
COC(=O)c1ccc(C2NC(c3ccc4c(c3)OCO4)=CC(c3ccccc3O)N2)cc1 (stereo not drawn),.,.,.,.,3.6%
COc1ccc(-c2nn(C)c3sc(C(=O)N4CCN(c5ccccc5F)CC4)cc23)cc1OC,i,i,20µM*,.,.
CCOc1ccc(CNC(=O)CCC(=O)N2CC(C)Sc3ccccc32)cc1 (stereo not drawn),i,i,?,.,.
CC1=C(C(=O)Nc2ccc([N+](=O)[O-])cc2)C(c2cccc(C(F)(F)F)c2)NC(=S)N1c1ccccc1 (stereo not drawn),i,10µM*,0.0%,1.8%,-3.2%
CC(C)(N[C@@H](Cc1c[nH]c2ccccc12)C(=O)NCC(c1ccccc1)c1ccccc1)C(=O)NC1CCCCC1,.,14.1µM*,.,.,.
O=c1ccc(-c2ccccc2)nn1Cc1ccc(Cl)cc1,i,i,20µM*,.,?
O=C(Cc1ccc([N+](=O)[O-])cc1)c1ccc(O)cc1O,i,i,15.8µM*,0.4%,-8.7%
C=C(C(=O)O)c1ccc2ccccc2c1,.,.,.,.,-21.7%
Cc1ccc(C(=O)c2cc3c(cc2[N+](=O)[O-])OCCO3)cc1,i,i,12.6µM*,-6.2%,-7.1%
Cc1ccc(C(=O)Nc2nnc(-c3ccco3)o2)cc1,i,i,6.8%,0.1%,18.6%
COC1=C(Nc2ccc(OC)cc2)C(=O)c2ccccc2C1=O,i,i,17.8µM*,4.6%,-15.8%
Nc1cc2c(cc1Cl)-c1ccc(Cl)cc1C2,i,i,25.1µM*,.,-1.3%
COc1cc(C(=O)NC2CCCCN(Cc3cccc(Cl)c3)C2=O)cc(OC)c1OC (stereo not drawn),.,i,.,.,.
Cn1c2ccccc2c(=O)c2ccc(F)cc21,i,i,-62.1%,4.4%,14.1µM*
COc1ccc(C2=NN3C(C2)c2ccccc2OC3c2cccs2)cc1 (stereo not drawn),i,i,?,2.7%,-17.1%
O=C(Cc1ccc(OCCCc2ccccc2)cc1)NO,.,.,.,.,0.0%
O=C(c1ccco1)N1N=C(c2cccs2)CC1c1ccccc1O (stereo not drawn),i,.,11.5%,17.6%,19.1%
COc1ccc(C(=O)NCCSCc2cccc(Cl)c2)cc1OC,i,i,20µM*,-1.0%,7.3%
CC(=O)c1cccc(NC(=O)CSc2nc3ccccc3nc2Cc2ccc(F)cc2)c1,i,i,-4.7%,.,.
CC1CC1C(=O)OCC(=O)NC(=O)NC12CC3CC(CC(C3)C1)C2 (stereo not drawn),8.91µM*,i,-1.0%,-2.2%,8.2%
CSc1cccc(NC(=O)c2c(Cl)cnn2C)c1,i,i,?,2.1%,1.6%
CC(=O)Nc1ccc(NC(=O)C2Cc3c(-c4ccco4)ccnc3O2)cc1 (stereo not drawn),i,i,16.9%,.,-2.5%
COc1ccccc1N1CCN(C(=O)Nc2ccc([N+](=O)[O-])cc2)CC1,i,i,14.1µM*,9.2%,6.1%
SMILES,Abeta rescue,FUS yeast rescue,TDP43 rescue,Mito fusion yeast,aSyn rescue
Cc1cccc(-c2nc3ccccc3n2Cc2ccccc2)c1,i,i,11.2µM*,.,.
O=C(/C=C/c1cccc([N+](=O)[O-])c1)NCCSCc1cccc(Cl)c1,i,i,22.4µM*,?,22.7%
CN(C)c1ccc(NC(=S)OC2CCC23CCC(c2ccccc2)CC3)cc1 (stereo not drawn),.,i,.,.,.
CCCOC(=O)c1cccc(Nc2nc(C(=O)OCC)nc3ccccc23)c1,i,i,22.4µM*,.,.
CCN(CC)C1=N/C(=C\c2ccc(OC)cc2)C(=O)N1c1ccccc1,i,i,22.4µM*,28.3%,8.8%
COc1cccc(C(=O)NCCc2sc(-c3cccc(C)c3)nc2C)c1,i,?,25.1µM*,.,-8.2%
COC(=O)c1ccc(C2C=C(c3ccc(Cl)cc3)Nc3nc4ccccc4n32)cc1 (stereo not drawn),i,i,10µM*,.,.
Cc1ccc2nc(-c3ccc(C#N)cc3)c(Cc3cccc(Cl)c3)n2c1,i,i,35.5µM*,.,?
CC(=O)c1cccc(NC(=O)C2Cc3c(-c4ccccc4Oc4ccccc4)ccnc3O2)c1 (stereo not drawn),i,?,?,.,7.0%
Cc1cc(Oc2ccc(-c3ccccc3)cc2)n2ncnc2n1,i,i,17.8µM*,-4.1%,13.1%
CN(C)c1cc(-c2ccc(Br)cc2)oc(=O)c1Cl,i,i,7.94µM*,2.0%,1.6%
Brc1ccc(-c2nnc(-c3cccnc3)o2)cc1,i,i,10µM*,.,3.1%
C[C@@H]1[C@@H](O)C[C@@]2(C[C@H](O)c3cc(Cl)cc(Cl)c3O2)O[C@H]1c1ccccc1Cl,.,i,.,.,.
COc1ccc2c(c1)c(=O)c(S(=O)(=O)c1ccc(C)c(C)c1)cn2CC(=O)Nc1ccccc1,i,12.6µM*,6.7%,.,.
COc1cccc(NC(=O)CSC2=Nc3ccccc3C3=NC(CC(=O)NCc4ccc5c(c4)OCO5)C(=O)N23)c1 (stereo not drawn),i,25.1µM*,5.1%,.,.
CCn1c2ccccc2c2cc(/C=C3\C=Cc4ccccc43)ccc21,.,.,.,.,9.7%
COc1ccc(Nc2nc(Cl)nc(Nc3ccc(OC)cc3OC)n2)c(OC)c1,i,i,5.2%,4.0%,-3.2%
Cc1cc2oc(C(=O)NCc3ccc4c(c3)OCO4)c(C)c2cc1C,i,i,0.0%,-0.2%,2.5%
Cc1ccc(Cl)cc1NC(=O)COC(=O)C1CCCC1,5.62µM*,i,18.6%,8.0%,-5.0%
CCN(c1ccccc1)c1cc(C)nc2ncnn12,i,i,9.6%,6.7%,-4.2%
CN(Cc1ccccc1)C(=O)CCn1c(=O)oc2ccccc21,i,i,15.2%,-2.8%,9.2%
CN1CCSc2ccc(C(=O)NCc3cccc(Br)c3)cc21,i,i,15.8µM*,1.7%,4.8%
CC(C)(C)OC(=O)NCCCCCc1nnc(SCc2ccccc2)o1,i,i,35.5µM*,1.5%,-0.3%
Cc1nc(-c2ccc(F)cc2)sc1CCNC(=O)c1ccccc1C(F)(F)F,i,i,12.6µM*,.,.
CCc1ccccc1NC(=O)C1CCC(=O)N(c2ccc(OC)cc2)C1c1ccc(OC)cc1 (stereo not drawn),.,i,.,.,.
COc1cc(C2c3c(-c4cc(C)cc(C)c4O)n[nH]c3C(=O)N2CCCO)cc(OC)c1OC (stereo not drawn),i,i,0.6%,0.2%,-1.6%
Clc1ccccc1-c1cnc2sc(NCc3ccc4c(c3)OCO4)nn12,i,i,3.98µM*,.,6.6%
Clc1ccccc1-c1ccc2ncnc(NCc3ccc4c(c3)OCO4)c2c1,i,i,.,?,.
Cc1ccc(CNC(=O)c2ccc(CSCc3ccc(C)cc3)o2)cc1,i,i,1.3%,.,.
O=S(=O)(Nc1ccc2cn[nH]c2c1)c1ccc(Cl)cc1,i,i,-1.0%,26.1%,-2.2%
